HTT ATP protect = qHTS Multiplex Assay to Identify Dual Action Probes in a Cell Model of Huntington: Cytoprotection (ATP); PC12 HTT-Q103 induced, cytoprotection, ATP luminescence, 40 h; Potency, µM (doses to about 56.4 µM), most hits filed as activators; hit rate 0.14% among 230,000; further: nearly all actives have a fitted effect of over 45% in size
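Quantitative HTS on tebufenozide-induced (100 nM) PC12 cells expressing HTTQ103 exon 1–GFP; compounds tested as a concentration series; survival measured via cellular ATP.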
S2 tox = Viability Counterscreen for Primary qHTS for Inhibitors of ATXN expression; S2 cells (HEK-293 line with an ATXN2-luciferase reporter) viability, CellTiter-Fluor protease fluorescence, 24 h; Potency, µM (doses to about 56.7 µM), usual class: cytotoxic; hit rate 0.49% among 400,000; AID 651635, 2014; further: nearly all actives have a fitted effect of over 40% in size
TGFb inhibitor = qHTS for Inhibitors of TGF-b. HepG2 CAGA-GFP TGF-b/SMAD3 reporter, GFP fluorescence, 18 h; TGF-beta stimulated, 500 pg/mL final. Potency, µM (titrated, usually from 46.1 µM), actives largely listed as inhibitors. hit rate 1.2% among 410,000. AID 588855, 2011; further: nearly all actives have a fitted effect of over 65% in size
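HEPG2 CAGA-GFP, 1000 cells/well; 2 h settle, 37 C; cpd via pin tool; TGF-b 500 pg/mL final; 18 h, 37 C; GFP imaging ex488/em500-530; %Activity normalised to -TGF-b and +DMSO controls; CRC fit, curve class.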
HttQ103 aggreg = qHTS Multiplex Assay to Identify Dual Action Probes in a Cell Model of Huntington: Aggregate Formation (GFP); PC12 HttQ103-GFP aggregates, Acumen cytometry, 40 h; Potency, µM (highest dose often 46.1 µM), most hits filed as inhibitors; hit rate 1.1% among 220,000; AID 1688, 2009; further: nearly all actives have a fitted effect of over 60% in size
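Multiplexed with ATP-based cell death, this channel scores GFP aggregates in PC12 cells expressing inducible HTTex1-Q103-GFP. Induction used 100 nM tebufenozide; compounds were tested in concentration series.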
ATXN2 expr inh = Primary qHTS for Inhibitors of ATXN expression; AID 1745845, 2022; HEK-293 ATXN2-luciferase reporter, luminescence, 24 h; Potency, µM (titrated, usually from 57 µM), hits mostly inhibitors; hit rate 0.72% among 360,000; further: nearly all actives have a fitted effect of over 55% in size
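qHTS (up to 57 uM final) was run with 24 h compound exposure of reporter cells at 37 °C. Each well was multiplexed: SteadyGlo luminescence measured ATXN2-luciferase expression after a fluorogenic Gly-Phe-AFC viability readout (25 uM final).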
HepG2 viability = qHTS for Inhibitors of TGF-b: Cytotox Counterscreen; HepG2 CAGA-GFP viability, ATP luminescence, 18 h; AID 588856, 2011; hit rate 0.76% among 410,000; Potency, µM (titrated, usually from 46.1 µM), most hits filed as cytotoxic
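HepG2 CAGA-GFP cells (1000/well, DMEM with 1% FBS) received compound, then TGF-beta at 500 pg/mL final, and were incubated 18 hours at 37 degrees C. Viability was read by CellTiter-Glo luminescence. Media-only wells were set as complete cell-killing and DMSO as no toxicity.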
Numbers stand for hits; 0 = inactive; ? = inconclusive; - = not tested or not shown; [ ] = remark or other dose. Shown are actives, neighbours in structure and some others; about 2.8% of the full set was active somewhere. The call rests on the fitted dose curve; in most records, active means well fitted curve in the direction sought with a large enough effect; inconclusive means small, poorly fitted or top-dose-only effect, or another doubt; inactive means no such curve, though single readings can be large; an effect the other way counts as inactive or inconclusive.

SMILES | HTT ATP protect | S2 tox | TGFb inhibitor | HttQ103 aggreg | ATXN2 expr inh | HepG2 viability
COCCc1ccc(OCC2CO2)cc1 (stereo not drawn) | - | 0 | - | - | 0 | -
COc1cc(/C=C(\C#N)c2nc3ccccc3s2)cc([N+](=O)[O-])c1O | - | 0 | 0 | ? | 0[11.3 µM] | 0
Cc1cccc(C(=O)N2CCC(=O)N([C@H](COCc3ccccc3)Cc3ccccc3)CC2)c1 | 0 | ? | - | - | 0 | -
Cc1cnnc2ccccc12 | - | - | 0 | - | - | 0
Nc1nc(Nc2ccc(S(N)(=O)=O)cc2)nn1C(=O)c1c(F)cccc1F | - | - | - | - | 12µM | -
COc1ccc(CN2CCC(C(=O)NC(C)c3cccc4ccccc34)CC2)cc1 (stereo not drawn) | - | 0 | 0 | - | 0 | 0
O=C(NN=c1c(=O)c2ccccc2c1=O)c1ccccc1 | 0 | 0 | 11µM | 0 | 0 | 16µM
COc1ccc2c(Oc3ccc(NC(=O)c4c(C)n(CC(C)(C)O)n(-c5ccccc5)c4=O)nc3)ccnc2c1 | - | - | - | - | 0 | -
O=C(Nc1ccc(N2CCOCC2)c(F)c1)c1cccs1 | - | 0 | 0 | - | 0 | 0
Cc1cccc(C2CC(c3ccccc3)=NN2c2ccc(S(N)(=O)=O)cc2)c1 (stereo not drawn) | - | 0 | ? | - | ? | 11µM
Cc1ccc(Cc2c(-c3ccc(F)cc3)nc3c(C)cc(Br)cn23)cc1 | - | ? | 13µM | - | 0 | 0
COc1ccc(-c2noc(CNS(=O)(=O)c3ccc(NC(C)=O)cc3)n2)cc1 | - | 0 | 0 | - | 0 | 0
Cc1ccc(-c2nc3sc(C(N)=O)c(N)c3c3c2CCCC3)cc1 | 0[10 µM] | 0 | ? | 0 | 0 | 0
C=C1C[C@@]2(O)O[C@@]3(C[C@H]2C(C)C)[C@H](C)CC[C@H]13 | - | - | - | - | 0 | -
COc1ccc(-c2c[n+](CC(=O)OC3CC(C)CCC3C(C)C)c3n2CCC3)cc1 (stereo not drawn) | 0[10 µM] | ? | 20µM | 10µM | ? | 0
NC(c1ccccc1)c1csc(Nc2cc(Oc3ccccc3)ncn2)n1 (stereo not drawn) | - | ? | ? | - | 0 | 11µM
CC(C)=CCC/C(C)=C/CC/C(C)=C/CCC(=O)OC/C=C(\C)CCC=C(C)C | - | 0 | - | - | 0 | -
C[n+]1c(/C=C/c2ccc(O)cc2)ccc2ccccc21 | - | - | 0 | - | 0 | 0
C[C@@H](/C=C/c1ccc2ccccc2c1)C1COC(=O)C[C@H]1O (stereo partly drawn) | - | - | 0 | - | - | 0
O=C(c1ccccc1-n1cccn1)N1CCOc2ccc(CN3CCOCC3)cc2C1 | - | 0 | - | - | - | -
CC(C)(C)n1ncc2c(=O)n(Cc3ccccc3Cl)cnc21 | - | - | 0 | - | - | 0
c1csc(-c2nc3c4ccccc4c4ccccc4c3[nH]2)c1 | 0[10 µM] | 0 | ? | ? | 0 | 0
NC(=O)c1sc2nc(-c3ccccc3)c3c(c2c1N)CCCC3 | 0 | - | 0 | 6.3µM | 0 | 0
Oc1ccc(Br)cc1C1C=C(c2ccc3c(c2)OCO3)NC(c2ccc(Br)cc2)N1 (stereo not drawn) | - | - | ? | - | - | 0
CC(C)Cn1c(=O)c(C(=O)NCc2ccccn2)c(O)c2ccccc21 | 0[10 µM] | 0 | 0 | 7.9µM | 0 | 0
SMILES | HTT ATP protect | S2 tox | TGFb inhibitor | HttQ103 aggreg | ATXN2 expr inh | HepG2 viability
Cn1cnc([N+](=O)[O-])c1S(=O)(=O)Oc1cccc2ccccc12 | - | 16µM | ? | - | ? | 0
COCC(=O)Nc1cc(C(=O)N2CCCCC2c2nccn2C)cc2nc(-c3ccccc3)n(C)c12 (stereo not drawn) | - | 0 | - | - | - | -
O=C(CSc1oc(-c2cccs2)nc1S(=O)(=O)c1ccccc1)Nc1ccc(F)cc1 | - | 0 | 0 | - | 0 | 0
Cc1c(C(=O)Nc2ccc3c(c2)OCCO3)sc2nc(-c3ccccc3)cn12 | 0[10 µM] | - | 0 | 16µM | 32µM | 0
O=C(NCCCc1cnc[nH]1)NCCCN(Cc1ccc(Cl)cc1)c1ccc(Br)cn1 | - | - | ? | - | - | 0
Cc1ccc2nc(/C(C#N)=C/c3ccc(-c4ccccc4C(=O)O)o3)[nH]c2c1 | - | - | 0 | - | - | 0
CN(Cc1nc(-c2cccnc2)no1)S(=O)(=O)c1ccc(Br)cc1 | 0[10 µM] | 0 | 0 | 22µM | 0 | 0
